Measured values taken from PubChem BioAssay (Tox21).
Inconclusive results are not listed. Calls of active or inactive are those of the source. Unless noted, calls come from the whole dose curve; as a rule, active = well fitted curve in the direction sought with a large enough effect in the repeat runs; inconclusive = weak or mixed curves; inactive = no such curve, though single readings can be large; an effect the other way counts as inactive or inconclusive.

Columns and labels:
[1] = qHTS assay to identify small molecule antagonists of the estrogen receptor alpha (ER-alpha) signaling pathway using the BG1 cell line in the presence of 0.1 nM 17-beta-estradiol - cell viability counter screen (AID 1259241); note: nearly all actives have a fitted effect of over 40% in size
Summary of the method: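 CellTiter-Fluor read (30 min, 37C) on ER-alpha/ERE-luc VM7Luc4E2 cells; 22 hr compound treatment; agonist 0.1 nM E2 final; same-well multiplex.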

[2] = qHTS assay to identify small molecule antagonists of the androgen receptor (AR) signaling pathway using the MDA cell line in the presence of 0.5 nM R1881 - cell viability counter screen (AID 1259242); note: nearly all actives have a fitted effect of over 45% in size
Summary of the method: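 Steps: plate MDA-kb2 cells, rest 5 hr at 37C without CO2; pin in compounds in DMSO; add R1881 to 0.5 nM final; incubate 16 hr; add CellTiter-Fluor, 30 min; read fluorescence.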

[3] = molecular target: Estrogen receptor (Homo sapiens) (UniProt P03372); assay: qHTS assay to identify small molecule antagonists of the estrogen receptor alpha (ER-alpha) signaling pathway using the BG1 cell line in the presence of 0.1 nM 17-beta-estradiol (AID 1259244); note: nearly all actives have a fitted effect of over 50% in size
Chain of Estrogen receptor (Homo sapiens) (P03372 whole entry, looked up): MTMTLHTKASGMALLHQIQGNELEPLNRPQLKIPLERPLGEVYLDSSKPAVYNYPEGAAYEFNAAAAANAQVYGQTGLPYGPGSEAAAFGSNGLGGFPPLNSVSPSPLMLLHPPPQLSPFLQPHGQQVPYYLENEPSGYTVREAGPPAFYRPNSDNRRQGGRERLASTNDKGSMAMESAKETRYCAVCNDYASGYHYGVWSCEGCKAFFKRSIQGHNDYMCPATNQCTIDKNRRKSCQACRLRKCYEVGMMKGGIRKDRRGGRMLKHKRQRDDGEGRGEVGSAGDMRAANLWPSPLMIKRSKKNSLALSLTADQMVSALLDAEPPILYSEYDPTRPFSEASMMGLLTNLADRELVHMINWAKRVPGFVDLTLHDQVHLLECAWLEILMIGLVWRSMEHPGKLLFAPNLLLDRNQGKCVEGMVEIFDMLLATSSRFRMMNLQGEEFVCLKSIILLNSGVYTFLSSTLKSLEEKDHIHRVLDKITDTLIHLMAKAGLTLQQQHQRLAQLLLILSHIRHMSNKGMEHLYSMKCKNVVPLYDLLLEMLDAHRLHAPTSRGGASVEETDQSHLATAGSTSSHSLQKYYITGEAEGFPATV
Summary of the method: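 Antagonist mode: compounds in DMSO are pinned onto VM7Luc4E2 reporter cells, 0.1 nM final 17beta-estradiol is added, and after 22 h at 37C luciferase luminescence is measured with ONE-Glo.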

[4] = qHTS assay to identify small molecule HDAC inhibitors (AID 1259364);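 note: wild-type HCT-116 cells with endogenous class I/II HDAC activity; top concentration of the series differs between compounds; nearly all actives have a fitted effect of over 45% in size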
Summary of the method: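 Cells (HCT-116, wild type) are seeded at 1,500 per well, incubated overnight, treated with compound in DMSO for 2 hr, then developed with HDAC-Glo I/II reagent for 30 min at room temperature.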

[5] = qHTS assay to identify small molecule HDAC inhibitors - cell viability counter screen (AID 1259365); note: series mostly up to about 92 µM; nearly all actives have a fitted effect of over 50% in size
Summary of the method: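 To flag cytotoxic hits, 1,500 wild-type HCT-116 cells per well, plated the day before, receive test compounds for 2hr at 37 C before CellTiter-Glo reagent and a luminescence read.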

[6] = qHTS assay to identify small molecule agonists of the sonic hedgehog signaling (Shh) pathway - cell viability counter screen (AID 1259366); note: nearly all actives have a fitted effect of over 50% in size
Summary of the method: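 Fluorescence from CellTiter-Fluor reports live cells in this counter screen. NIH/3T3-derived Gli1-Luc reporter cells receive test compounds for 24hr at 37C; reagent goes in at 23hr.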

[7] = qHTS assay to identify small molecule antagonists of the sonic hedgehog signaling (Shh) pathway - cell viability counter screen (AID 1259367); note: nearly all actives have a fitted effect of over 55% in size
Summary of the method: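 CellTiter-Fluor signal in conditioned medium-stimulated 3T3 Gli1-Luc cells, 23 hr compound exposure, 37C.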

[8] = qHTS assay to identify small molecule agonists of the sonic hedgehog signaling (Shh) pathway (AID 1259368; calls by dose curve;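 note: NIH/3T3-derived 3T3Gli1-Luc cells carrying a stable Gli1-driven firefly luciferase reporter; series mostly up to about 92 µM; nearly all actives have a fitted effect of over 15% in size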)
Summary of the method: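 Cells of a mouse NIH/3T3 clone stably expressing luciferase under the Gli1 transcriptional response element are exposed to test chemicals for 24 hr at 37 C. Pathway activation is detected as a rise in luminescence.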

[9] = qHTS assay to identify small molecule antagonists of the sonic hedgehog signaling (Shh) pathway (AID 1259369; calls by dose curve; note: nearly all actives have a fitted effect of over 45% in size)
Summary of the method: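 Cells are plated and held 4hr at 37 C, compounds (DMSO) are pinned in, conditioned medium is added to stimulate the pathway, and after 24hr luciferase reagent is added for 30min before luminescence is read.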

[10] = molecular target: Estrogen receptor beta (Homo sapiens) (UniProt Q92731); assay: qHTS assay to identify small molecule agonists of the estrogen receptor beta (ER-beta) signaling pathway (AID 1259377; active = well fitted activation curve with a large enough effect in the signal ratio in the repeat runs, not every such curve was filed as active; the % refers to the signal ratio)
Chain of Estrogen receptor beta (Homo sapiens) (Q92731 whole entry, looked up): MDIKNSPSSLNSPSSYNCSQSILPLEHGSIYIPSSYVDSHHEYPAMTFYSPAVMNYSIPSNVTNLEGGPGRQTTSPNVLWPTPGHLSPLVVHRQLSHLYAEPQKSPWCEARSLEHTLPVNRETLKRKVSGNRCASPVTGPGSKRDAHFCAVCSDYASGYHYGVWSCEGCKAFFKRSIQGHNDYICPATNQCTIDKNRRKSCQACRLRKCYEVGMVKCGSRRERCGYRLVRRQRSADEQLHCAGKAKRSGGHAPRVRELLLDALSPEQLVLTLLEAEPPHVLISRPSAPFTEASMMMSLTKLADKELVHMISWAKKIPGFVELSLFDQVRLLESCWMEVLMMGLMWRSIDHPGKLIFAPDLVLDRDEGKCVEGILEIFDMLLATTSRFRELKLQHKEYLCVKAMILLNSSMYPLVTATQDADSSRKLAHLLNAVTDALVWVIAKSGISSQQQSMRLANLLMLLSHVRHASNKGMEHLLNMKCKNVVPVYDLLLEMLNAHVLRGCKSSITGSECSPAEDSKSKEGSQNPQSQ
Summary of the method: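 Screening used GripTite ER-beta-UAS-bla cells held in 2% charcoal-stripped FBS medium. After overnight (16 hr) compound incubation at 37C, beta-lactamase activity was detected with a FRET substrate by fluorescence.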

[11] = molecular target: Estrogen receptor beta (Homo sapiens) (UniProt Q92731); assay: qHTS assay to identify small molecule antagonists of the estrogen receptor beta (ER-beta) signaling pathway (AID 1259378; active = well fitted inhibition curve with a large enough effect in the signal ratio in the repeat runs, not every such curve was filed as active; the % refers to the signal ratio)
Summary of the method: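 Antagonist mode: compounds added to beta-lactamase reporter HEK293T ER-beta-UAS cells stimulated with E2 (1nM final), 16 hr at 37C. LiveBLAzer B/G FRET substrate, 2 hours room temperature, fluorescence read-out.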

[12] = qHTS assay to identify small molecule agonists of the androgen receptor (AR) signaling pathway in the presence of an antagonist - cell viability counter screen (AID 1259379);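 note: MDA-kb2 human breast cancer cells carrying an MMTV luciferase reporter; series mostly up to about 92 µM; nearly all actives have a fitted effect of over 25% in size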
Summary of the method: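 Cytotoxicity is assessed by CellTiter-Fluor in MDA-kb2 cells carrying an MMTV-driven luciferase reporter. Cells receive 3.0uM nilutamide plus compounds at 15 concentrations and incubate 16 hr at 37C without CO2 before fluorescence reading.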

[13] = qHTS assay to identify small molecule agonists of the estrogen receptor beta (ER-beta) signaling pathway - cell viability counter screen (AID 1259380); note: nearly all actives have a fitted effect of over 30% in size
Summary of the method: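 Cytotoxicity is measured in parallel with the reporter screen: after 16 hr compound exposure at 37C and a 2 hr LiveBLAzer step, CellTiter-Glo is added to the same ER-beta-UAS-bla HEK293T wells and luminescence read after 30 min.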

[14] = qHTS assay to identify small molecule antagonists of the estrogen receptor beta (ER-beta) signaling pathway - cell viability counter screen (AID 1259382);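 note: HEK293T cells carrying ER-beta-UAS-bla reporter stimulated with estradiol; series mostly up to about 92 µM; nearly all actives have a fitted effect of over 55% in size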
Summary of the method: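 Cytotoxicity counter screen multiplexed with the beta-lactamase antagonist assay: GripTite HEK293T ER-beta-bla cells were treated 16 hr with test chemicals in the presence of 1nM 17-beta-estradiol, and viability was measured by CellTiter-Glo.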

[15] = qHTS assay to identify small molecule agonists or antagonists of the thyroid stimulating hormone receptor (TSHR) signaling pathway - wild type cell line counter screen (AID 1259384; calls by dose curve)
Summary of the method: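 Counter screen in untransfected Hek293: compounds (15-point titration, triplicate) plus phosphodiesterase inhibitor Ro20-1724 added after 18 h plating; 30 min RT. Intracellular cAMP via competitive d2/cryptate immunoassay, 1 h incubation.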

[16] = molecular target: Estrogen receptor (Homo sapiens) (UniProt P03372); assay: qHTS assay to identify small molecule agonists of the estrogen receptor alpha (ER-alpha) signaling pathway in the presence of an antagonist (AID 1259383; calls by dose curve; note: top concentration of the series differs between compounds; nearly all actives have a fitted effect of over 15% in size)
Summary of the method: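 Agonist-mode confirmation in the presence of the ER antagonist ICI-182,780 at 10.0nM final. Breast-derived VM7Luc4E2 reporter cells were exposed to compounds for 22hr, and ERE-driven luciferase was quantified by luminescence.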

[17] = qHTS assay to identify small molecule phospholipidosis (PLD) inducers (AID 1259344; active = well fitted curve in the direction sought with a large enough effect; an effect the other way counts as inactive or inconclusive)
Summary of the method: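 Accumulated phospholipid, stained red by LipidTOX during 24 h compound treatment of HepG2 cells at 37 C, is quantified from images as pit number and intensity, normalised per cell using Hoechst-stained nuclei.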

[18] = molecular target: Androgen receptor (Homo sapiens) (UniProt P10275); assay: qHTS assay to identify small molecule antagonists of the androgen receptor (AR) signaling pathway using the MDA cell line in the presence of 0.5 nM R1881 (AID 1259243); note: nearly all actives have a fitted effect of over 50% in size
Chain of Androgen receptor (Homo sapiens) (P10275 whole entry, looked up): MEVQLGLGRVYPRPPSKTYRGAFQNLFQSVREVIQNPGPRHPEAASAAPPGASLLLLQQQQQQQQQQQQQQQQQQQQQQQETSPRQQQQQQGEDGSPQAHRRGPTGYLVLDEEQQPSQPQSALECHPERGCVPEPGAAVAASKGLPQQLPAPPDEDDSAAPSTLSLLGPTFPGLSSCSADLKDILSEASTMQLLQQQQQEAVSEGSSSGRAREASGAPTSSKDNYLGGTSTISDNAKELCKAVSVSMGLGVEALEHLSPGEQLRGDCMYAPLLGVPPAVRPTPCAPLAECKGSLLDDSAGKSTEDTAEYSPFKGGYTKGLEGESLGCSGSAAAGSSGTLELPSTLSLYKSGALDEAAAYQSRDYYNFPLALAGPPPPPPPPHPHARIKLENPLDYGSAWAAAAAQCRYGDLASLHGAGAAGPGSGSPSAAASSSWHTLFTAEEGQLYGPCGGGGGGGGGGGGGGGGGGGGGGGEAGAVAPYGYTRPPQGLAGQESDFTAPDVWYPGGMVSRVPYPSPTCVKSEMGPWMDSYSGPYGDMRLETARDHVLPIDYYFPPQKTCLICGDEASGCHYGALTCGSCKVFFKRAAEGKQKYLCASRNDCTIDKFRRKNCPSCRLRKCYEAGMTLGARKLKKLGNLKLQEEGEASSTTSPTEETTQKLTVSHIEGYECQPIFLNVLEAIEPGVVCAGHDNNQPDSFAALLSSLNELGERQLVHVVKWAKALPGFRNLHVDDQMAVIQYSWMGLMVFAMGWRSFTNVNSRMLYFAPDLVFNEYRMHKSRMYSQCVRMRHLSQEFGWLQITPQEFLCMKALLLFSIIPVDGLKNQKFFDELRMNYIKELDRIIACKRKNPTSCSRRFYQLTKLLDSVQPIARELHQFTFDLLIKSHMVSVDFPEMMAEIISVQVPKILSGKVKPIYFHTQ
Summary of the method: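 Stably transfected MDA-kb2 cells express luciferase from an MMTV promoter bearing both AR and GR response elements. Compounds plus 0.5 nM R1881 (final) were incubated 16 hr at 37C without CO2, then luminescence measured.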

[19] = molecular target: Androgen receptor (Homo sapiens) (UniProt P10275); assay: qHTS assay to identify small molecule agonists of the androgen receptor (AR) signaling pathway in the presence of an antagonist (AID 1259381; calls by dose curve; note: nearly all actives have a fitted effect of over 15% in size)
Summary of the method: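 Agonist-mode confirmation screen: human MDA-kb2 cells stably expressing luciferase under an MMTV promoter bearing AR and GR response elements, co-treated with 3.0uM nilutamide (final). Luminescence measured after 16hr compound incubation.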

Measured: Potency

C=C(C)C(=O)OCCOP(=O)(O)OCCOC(=O)C(=C)C
not listed: [16] | [17] | [18] | [19]
inactive: all other assays above

c1ccc2nccnc2c1
not listed: [1] | [11] | [17] | [18] | [19]
inactive: all other assays above

CC(C)(C)c1cc(CCC(=O)NN)cc(C(C)(C)C)c1O
not listed: [3] | [10] | [11] | [13] | [16] | [17] | [18] | [19]
inactive: all other assays above

O=C1c2cccc3c2[C@H](CCC3)CN1[C@@H]1CN2CCC1CC2
not listed: [6] | [9] | [10] | [11] | [13] | [18] | [19]
inactive: all other assays above

C=C(C)C(=O)OCCN(CC)CC
not listed: [3] | [10] | [11] | [16] | [17]
inactive: all other assays above

CC(=O)NCc1c(I)c(NC(C)=O)c(I)c(C(=O)O)c1I
not listed: [1] | [9] | [16] | [19]
inactive: all other assays above

Cc1ccccc1N=O
not listed: [3] | [10] | [11] | [16] | [17] | [18] | [19]
inactive: all other assays above

O=S(=O)(O)CCN1CCN(CCO)CC1
not listed: [3] | [9] | [16] | [17] | [18] | [19]
inactive: all other assays above

CC(C)CC(C)CC(C)CC(C)COC(=O)c1ccccc1C(=O)OCC(C)CC(C)CC(C)CC(C)C (configuration not stated)
not listed: [3] | [9] | [10] | [11] | [16] | [17] | [18] | [19]
inactive: all other assays above
